Activity calls are given as the source filed them. How the source made its calls: active means hit-call score of the fitted dose curve at least 0.9, where 1 is the maximum; inactive means score below 0.9.

This test is described as follows: APR_HepG2_CellCycleArrest_72hr: Apredica 72-hour HepG2 Assay for Cell Cycle Arrest (AID 2282914). Particulars: high-content imaging, actives raise or lower the signal. Here is the method: APR_HepG2_72hr is a cell-based, multiplexed-readout assay that uses HepG2, a human liver cell line, with measurements taken at 72 hours after chemical dosing in a 384-well plate.APR_HepG2_CellCycleArrest_72hr is one of 10 assay component(s) measured or calculated from the APR_HepG2_72hr assay. It is designed to make measurements of cell phenotype, a form of morphology reporter, as detected with fluorescence intensity signals by HCS Fluorescent Imaging technology.Data from the assay component APR_HepG2_CellCycleArrest_72hr was analyzed into 1 assay endpoint. This assay endpoint, APR_HepG2_CellCycleArrest_72hr, was analyzed with bidirectional fitting relative to DMSO as the negative control and baseline of activity. Using a type of morphology reporter, measures of all nuclear dna for gain or loss-of-signal activity can be used to understand the signaling at the pathway-level as they relate to the gene . Furthermore, this assay endpoint can be referred to as a primary readout, because this assay has produced multiple assay endpoints where this one serves a signaling function. To generalize the intended target to other relatable targets, this assay endpoint is annotated to the cell cycle intended target family, where the subfamily is arrest.
Cells were treated with dimethyl sulfoxide (DMSO) as a solvent control at a final concentration of 0.5% v/v or with compounds in DMSO with a resulting final DMSO concentration of 0.5% v/v. Compound treatment was done at concentrations of 0.39, 0.78, 1.56, 3.12, 6.24, 12.5, 25, 50, 100, and 200 uM in duplicate on each plate. Cells were treated with compounds for 1, 24, or 72 hr. Carbonyl […] m-chloro-phenylhydrazone (CCCP) and taxol were used as positive controls for mitochondrial function and cytoskeletal stability, respectively; DMSO served as the negative control for this experiment. Cells were fixed by the direct addition of 50 uL formaldehyde in Hank's Balanced Salt Solution (HBSS) to a final concentration of 3.7%. After incubation in the fixation medium for 30 min at room temperature (293-298 K), cells were rinsed twice with HBSS and treated with cell permeabilization buffer (16 uL of 0.5% Triton X-100) for 10 min at room temperature (293-298 K) before labeling. For mitochondrial membrane potential and mitochondrial measurements, pre-fixed cells were incubated with 50 uL of MitoTracker Red CMXRos (Invitrogen) at a concentration of 250 nM for 30 min before fixation. In the remaining cases, post-fixed cells were labeled by incubation with a multiplexed mixture of primary antibodies in HBSS for 60 min at room temperature (293-298 K) to detect immunoreactivity of c-Jun (1:500), phospho-histone H3 (1:100), phospho-histone H2A.x (1:200), p53 (1:400), alpha-tubulin (1:200) and Hoechst 33342 (2 ug/mL). Cells were labeled for multiplexed imaging on two separate plates: a) Hoechst 33342, MitoTracker Red, phospho-histone H3, and alpha-tubulin, and b) Hoechst 33342, phospho-histone H2A.x, and c-Jun. A final rinse with HBSS (50 uL) was performed before analysis. The primary and secondary antibodies for the proteins were phospho-histone H3 (rabbit anti-phospho-histone H3 and FITC-donkey anti-rabbit IgG), phospho-histone H2A.x (mouse anti-phospho-histone H2A.x and FITC-donkey anti-mouse IgG), c-Jun (rabbit anti-phospho-c-Jun and Cy3-donkey anti-rabbit IgG), p53 (sheep anti-p53 and Cy5-donkey anti-sheep IgG), alpha-tubulin (mouse anti-alpha-tubulin and Cy5-donkey anti-mouse IgG). These antibodies are available as the CellCiphr HepG2 assay kit (Millipore).Digital images of each well were captured using a Cellomics ArrayScan VTI (Thermo Scientific Cellomics) (0.8 NA objective, 0.63x optical coupler, and XF-93 filter set) at 20x magnification. The images were acquired using the autofocus feature of the ArrayScan instrument, which entails the following steps. First, the camera focuses on channel 1 (Hoechst 33342), where nuclei are identified. Second, a Z offset of 1 um is used for capturing mitochondria (MitoTracker Red). […]
Consider `COC(=O)c1ccccc1O`, for which the compound was classed as inactive. One may read the AC50 as the concentration at which the activity in the assay is half-maximal. With `CCCCCCCCCCCCCCCO`, the AC50 is 110 µM (active). Take `O=C(CCCCCCCCc1cccnc1)N1CCC(C=C(c2ccccc2)c2ccccc2)CC1`: the compound was classed as inactive.

Take `Cc1ccc(S(=O)(=O)O)cc1C`: the compound was called inactive. In the case of `O=C(NS(=O)(=O)/C=C/c1ccccc1)c1ccc(F)cc1Cl`, the outcome was inactive. Still for that read-out and setting: in the case of `CC(C)CCCCCCOC(=O)c1ccc(C(=O)OCCCCCCC(C)C)c(C(=O)OCCCCCCC(C)C)c1` it was “inactive”; in that of `CC(C)=CCCC(C)=CC=O`, “inactive”. With `CCOC(=O)COc1ccc2c(c1)CC(NCC(O)c1cccc(Cl)c1)CC2` (stereo not given), the outcome was inactive. The same measure, in the same setting: in the case of `O=C(OC[C@H]1O[C@@H](OC(=O)c2cc(O)c(O)c(OC(=O)c3cc(O)c(O)c(O)c3)c2)[C@H](OC(=O)c2cc(O)c(O)c(OC(=O)c3cc(O)c(O)c(O)c3)c2)[C@@H](OC(=O)c2cc(O)c(O)c(OC(=O)c3cc(O)c(O)c(O)c3)c2)[C@@H]1OC(=O)c1cc(O)c(O)c(OC(=O)c2cc(O)c(O)c(O)c2)c1)c1cc(O)c(O)c(OC(=O)c2cc(O)c(O)c(O)c2)c1` it was “inactive”.

Take `NC(=O)NO`: the compound was classed as inactive. On the same count and under the same terms, in the case of `C=CCCCCCCCCC(=O)O` it was “inactive”; in that of `O=C(O)CCN(C1(C(=O)NO)CCCC1)S(=O)(=O)c1ccc(Oc2ccc(F)cc2)cc1`, “inactive”. For the compound `Nc1ccc(Nc2ccccc2)cc1`, the AC50 was 13.8 µM (active).

As for `O=C1CCC(N2C(=O)c3ccccc3C2=O)C(=O)N1` (stereo not given), the compound was classed as inactive. Regarding `Fc1ccccc1[C@@H](F)COC1CCC(Nc2ncnc3[nH]ncc23)CC1` (stereo not given in full), the AC50 was 50.1 µM (active). Regarding `CCCN(C1CCN(C(=O)C2CCNCC2)CC1)[C@@H]1CCc2ccc(OC)cc2C1`, the call was inactive. For `Cn1c(=O)cc(Oc2ccc(F)cc2F)c2cnc(NCC(C)(C)O)nc21`, the AC50 was 112 µM (active). As for `CCOCCOCCOCCO`, the result was inactive. `C1=CCCC=CCCC=CCC1`: the compound was called inactive. Still for that read-out and setting: the same measure for `CC[C@H]1CC[C@H](NCc2cc3c(cc2OC)[C@H]2C[C@H]2C(=O)N3C)[C@H](c2ccccc2)N1`: “inactive”; for `CC(O)CN(CCN(CC(C)O)CC(C)O)CC(C)O` (stereo not given): “inactive”; for `CC(C)CCCCCCCOC(=O)CCCCC(=O)OCCCCCCCC(C)C`: “inactive”.

Turning to `COC(=O)c1c(Cl)c(Cl)c(C(=O)OC)c(Cl)c1Cl`, the result was inactive. The same measure, in the same setting: in the case of `C=CC(=C)CCC=C(C)C` it was “inactive”; in that of `COc1ccc2sc(C(=O)Nc3nnn[nH]3)c(OC(C)C)c2c1`, “inactive”.

On to `Cn1c(=O)c2c(ncn2C)n(C)c1=O`, for which the outcome was inactive. `CCOCCO`: the compound was called inactive.

In the case of `CNCc1ccc(NC(=O)c2c[nH]c3c2C(=O)CCC3)cc1`, the call was inactive.

For the compound `CCCCCCCCO`, the outcome was inactive. Same read-out and setting: in the case of `Cc1ccc(O)cc1` it was “inactive”. `CCOc1cccc(-n2cc(C(=O)N3CCN(c4cc(C(=O)O)c5ccccc5c4)CC3)nc2-c2ccc(C)cc2)c1`: the AC50 was 96 µM (active).

As for `CCOC(=O)CC(CC(=O)OCC)(OC(C)=O)C(=O)OCC`, the AC50 was 82.1 µM (active). On to `O=C1OC(=O)C2C3C=CC(C3)C12` (stereo not given), for which the outcome was inactive. Same read-out and setting: in the case of `CCn1nc(Cc2ccccc2)cc1C1CCN(C[C@H]2C[C@H](N(C)[C@@H](C(=O)O)C(C)C)C[C@@H]2c2cccc(F)c2)CC1` it was “inactive”. As to `CNS(=O)(=O)c1cc(C(=O)N2CCC(CCN3C4CCC3CC(n3c(C)nc5ccccc53)C4)(c3cccc(F)c3)CC2)c(Cl)cc1F` (stereo not given), the AC50 is 78.9 µM (active).

As to `C[C@](N)(Cc1ccc(O)c(O)c1)C(=O)O`, the compound was called inactive. The same measure, in the same setting: the same measure for `CC(C)=CCC/C(C)=C/CO`: “inactive”. Same read-out and setting: the same measure for `CC(=O)c1ccc2c(c1)[C@H](NC(=O)c1ccc(F)cc1)[C@@H](O)C(C)(C)O2`: “inactive”; for `CCCCCCCCCCCCc1ccccc1`: “inactive”; for `Cc1ccc(C)c(O)c1`: “inactive”.

For the origin of these results see PubChem BioAssay (EPA / NIEHS).
